Laboratory results as given in PubChem BioAssay (NCI).
About 83,000 compounds went through this panel and 20% of them were active in at least one assay; those are over-represented in the sample as a whole.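 Assay: single dose, 48 h. Readout: percent growth (0 = no net growth; negative = cell death). Active: <10.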 Values without a mark were called inactive. Activity calls are given as the source filed them.

Tests used:
Assay in all cases: NCI-60 one-dose screen, 48 h (100 = growth as untreated, 0 = no growth, -100 = all killed)
HCT-15 colon = details: 10 µM unless noted
HT29 colon = details: 10 µM unless noted
SNB-75 CNS = details: 10 µM unless noted
SNB-19 CNS = details: 10 µM unless noted
U251 CNS = details: 10 µM unless noted
PC-3 prostate = details: 10 µM unless noted
SK-MEL-5 melanoma = details: 10 µM unless noted
UACC-62 melanoma = details: 10 µM unless noted
SK-MEL-2 melanoma = details: 10 µM unless noted
EKVX NSCLC = details: 10 µM unless noted
SN12C renal = details: 10 µM unless noted
UO-31 renal = details: 10 µM unless noted
TK-10 renal = details: 10 µM unless noted
ACHN renal = details: 10 µM unless noted
CAKI-1 renal = details: 10 µM unless noted
A498 renal = details: 10 µM unless noted
CCRF-CEM leukemia = details: 10 µM unless noted
MOLT-4 leukemia = details: 10 µM unless noted
LOX IMVI melanoma = details: 10 µM
SK-MEL-28 melanoma = details: 10 µM unless noted

| SMILES | growth (HCT-15 colon) | growth (HT29 colon) | growth (SNB-75 CNS) | growth (SNB-19 CNS) [%] | growth (U251 CNS) | growth (PC-3 prostate) [%] | growth (SK-MEL-5 melanoma) | growth (UACC-62 melanoma) [%] | growth (SK-MEL-2 melanoma) [%] | growth (EKVX NSCLC) [%] | growth (SN12C renal) [%] | growth (UO-31 renal) | growth (TK-10 renal) [%] | growth (ACHN renal) [%] | growth (CAKI-1 renal) [%] | growth (A498 renal) [%] | growth (CCRF-CEM leukemia) | growth (MOLT-4 leukemia) | growth (LOX IMVI melanoma) | growth (SK-MEL-28 melanoma) [%] |
| --- | --- | --- | --- | --- | --- | --- | --- | --- | --- | --- | --- | --- | --- | --- | --- | --- | --- | --- | --- | --- |
| CCN(CC)C(=O)N/C(N)=N/c1nc2ccccc2s1 | 54% | 62.5% | 63.9% | 56.5 | 66.9% | 54.9 | -24.9% (active) | 43.7 | 65.5 | 15.3 | 50.1 | 37.7% | 53.7 | 50.7 | 36.6 | 55.6 | 41.9% | -4.3% (active) |  |  |
| CCN(CC)c1ccc(/C=N/Nc2nc(-c3ccc(Br)cc3)cs2)c(O)c1 | 11.5% | 56.3% | 77.4% | 107 | 81.7% | 85.2 | 77.2% |  | 94.6 | 90.9 | 23.1 | 65.4% | 96.5 | 76.1 | 55.1 | 102 | 1.36% (active) | 12.3% | -57.5% (active) | 86.2 |
| CC(=O)Nc1ccc(-c2cn(-c3cccc(C(=O)Nc4ccc(N5CCN(C)CC5)cc4)c3)nn2)cn1 | 91.5% | 6.82% (active) | 99% | 49.4 | 50.8% | 72.2 | 87.8% |  | 92.5 | 80.9 | 80.1 | 100% | 86.5 | 88.1 | 98.2 | 160 | 40% | 59.8% |  | 101 |
| CC(C)CCNC(=O)N/C(N)=N/c1nc2ccccc2s1 | 48.4% | 68.8% | 82.2% | 58.4 | 67.4% | 62.6 | 15.8% |  | 86.4 | 28.3 | 73.6 | 73.7% | 88.3 | 58.4 | 52.1 | 116 | 59.1% | 29.6% |  | 81.3 |
| C=C1CCC2C3(C)COC(c4ccc(F)cc4)OC3CCC2(C)C1CC(O)C1=CCOC1=O (centres undefined) | 1.99% (active) | 27.8% | 60.4% | 76.4 | 59.6% | 37.6 | 21.9% | 47.9 | 19.9 | 62.6 | 32.1 | 43.2% | 96.6 | 30.2 | 53.3 | 118 | 21.4% | 22.5% |  | 41.4 |
| CN1CCN(/C(=N\c2sc(-c3ccccc3)nc2-c2ccccc2)c2ccccc2)CC1 | 16.7% | 9.91% (active) | 90% | 100 | 86% | 56.8 | 75% |  | 115 | 81.3 | 82.7 | 82.4% | 105 | 95.3 | 72.7 | 122 | 57.3% | 40.9% |  | 57.7 |
| COc1cc(-c2ccc(/C=N/NC(=O)c3[nH]c4ccc(Br)cc4c3-c3ccccc3)o2)cc(OC)c1OC | 69.2% | 96.4% | 74.4% | 52.4 | 40.6% | 68.8 | 92.2% | 77.2 | 107 | 65.7 | 96.3 | 102% | 112 | 76 | 74.5 | 134 | 69.5% | 77.3% |  |  |
| N#Cc1c(-c2cccc(O)c2O)cc(-c2ccc3ccccc3c2)[nH]c1=O | 52.8% | 98.2% | -6.63% (active) | 41.1 | 40.2% | 67.5 | 45.9% |  | 98.8 | 74.5 | 58.4 | 55.9% | 85.4 | 56.4 | 75.6 | 82.1 | 13.4% | 29.9% |  | 45.7 |
| COc1ccc(/C=C2\C(=O)Nc3ccc(Cl)cc32)cc1OCc1ccccn1 | 59.9% | 76.5% | 38.1% | 42.4 | -5.73% (active) | 38.3 | 52.4% | 20.7 |  | 23.8 | 44.3 | 5.88% (active) | 63.6 | 12.2 | 24.3 | 120 | 50.8% | 45.7% |  | 68 |
